Assay results published in PubChem BioAssay (Tox21).
Values without a mark were called inactive. Records with an inconclusive call do not appear. Entries that show only a call come without a potency. Calls of active or inactive are those of the source. Unless noted, calls follow the shape of the dose curve; as a rule, active = well fitted curve in the direction sought with a large enough effect in the repeat runs; inconclusive = weak or mixed curves; inactive = no such curve, though single readings can be large; an effect the other way counts as inactive or inconclusive.

Columns and labels:
[1] = A CellTox Green Cytotoxicity Assay to monitor cytotoxicity in HepG2 cells - 0 hour (AID 1224882); also: nearly all actives have a fitted effect of over 35% in size
How it was run: (§1)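 HepG2 cells were seeded together with the CellTox Green dye at 600 cells/well, left 5 h at 37 C/5% CO2, then given compounds in DMSO. Fluorescence from dye bound to dead-cell DNA was read repeatedly over 40 h of treatment at 37 C.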

[2] = A CellTox Green Cytotoxicity Assay to monitor cytotoxicity in HepG2 cells - 32 hour (AID 1224883); also: nearly all actives have a fitted effect of over 50% in size
How it was run: as §1

[3] = A CellTox Green Cytotoxicity Assay to monitor cytotoxicity in HEK293 cells - 8 hour (AID 1224884); also: nearly all actives have a fitted effect of over 35% in size
How it was run: (§2)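 HEK293 cells premixed with CellTox Green dye were seeded at 600 cells/well and left 5 h at 37 C/5% CO2 before pin transfer of 23 nL compound in DMSO. Fluorescence from dye bound to dead-cell DNA was read during 40 h treatment.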

[4] = qHTS RealTime-Glo MT Cell Viability Assay in HepG2 cells - 16 hour (AID 1224885); also: nearly all actives have a fitted effect of over 50% in size
How it was run: (§3)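 HepG2 suspension premixed with RealTime-Glo reagents is plated at 600 cells per well and left 5 h at 37 C/5% CO2. Compounds in DMSO then go in, and bioluminescence reflecting viable cell number is recorded over 40 h.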

[5] = qHTS RealTime-Glo MT Cell Viability Assay in HEK293 cells - 24 hour (AID 1224886); also: top concentration of the series differs between compounds; nearly all actives have a fitted effect of over 50% in size
How it was run: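 Reads taken at 0, 8, 16, 24, 32 and 40 h from the same wells. HEK293 cells (600/well) carried RealTime-Glo reagents from seeding, with compound added after a 5 h settle at 37 C.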

[6] = qHTS RealTime-Glo MT Cell Viability Assay in HEK293 cells - 8 hour (AID 1224887); also: top concentration of the series differs between compounds; nearly all actives have a fitted effect of over 50% in size
How it was run: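 HEK293 cells mixed with RealTime-Glo reagents (NanoLuc plus cell-permeant prosubstrate) at 600 cells/well, preincubated 5 h at 37 C/5% CO2, then given 23 nL compound in DMSO. Nonlytic luminescence from viable cells was read at 0, 8, 16, 24, 32 and 40 h.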

[7] = A CellTox Green Cytotoxicity Assay to monitor cytotoxicity in HEK293 cells - 16 hour (AID 1224888); also: nearly all actives have a fitted effect of over 35% in size
How it was run: as §2

[8] = qHTS RealTime-Glo MT Cell Viability Assay in HepG2 cells - 0 hour (AID 1224889); also: nearly all actives have a fitted effect of over 50% in size
How it was run: as §3

[9] = A CellTox Green Cytotoxicity Assay to monitor cytotoxicity in HepG2 cells - 8 hour (AID 1224890); also: nearly all actives have a fitted effect of over 45% in size
How it was run: as §1

[10] = qHTS assay to identify small molecule antagonists of the estrogen receptor alpha (ER-alpha) signaling pathway using the BG1 cell line in the presence of 0.1 nM 17-beta-estradiol - cell viability counter screen (AID 1259241); also: nearly all actives have a fitted effect of over 40% in size
How it was run: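 VM7Luc4E2 cells (endogenous full-length ER-alpha, 4xERE-luciferase), cultured 5 days in charcoal-stripped serum, exposed to compounds with 0.1 nM 17beta-estradiol (final) for 22 hr at 37C. Viability read in same wells as live-cell protease fluorescence after 30 min.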

[11] = qHTS assay to identify small molecule antagonists of the androgen receptor (AR) signaling pathway using the MDA cell line in the presence of 0.5 nM R1881 - cell viability counter screen (AID 1259242); also: nearly all actives have a fitted effect of over 45% in size
How it was run: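 MDA-kb2 cells (human breast carcinoma, stably carrying MMTV-luciferase reporter) were exposed to compounds with 0.5 nM R1881 (final) for 16 hr at 37C, 0% CO2; viability then read as live-cell protease fluorescence (CellTiter-Fluor, 30 min) in the same wells.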

[12] = qHTS assay to identify small molecule HDAC inhibitors (AID 1259364); also: top concentration of the series differs between compounds; nearly all actives have a fitted effect of over 45% in size
How it was run: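 Wild-type HCT-116 cells were plated overnight, exposed to compounds for 2 h at 37 °C, then given HDAC-Glo class I/II luminogenic reagent for 30 min at room temperature before luminescence was read.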

[13] = qHTS assay to identify small molecule HDAC inhibitors - cell viability counter screen (AID 1259365)
How it was run: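 Wild-type HCT-116 cells, 1,500/well, cultured overnight, then compound-treated 2 h at 37 C. Viability measured as ATP luminescence with CellTiter-Glo after 30 min at room temperature.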

[14] = qHTS assay to identify small molecule agonists of the sonic hedgehog signaling (Shh) pathway - cell viability counter screen (AID 1259366); also: nearly all actives have a fitted effect of over 50% in size
How it was run: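 NIH/3T3-derived Gli1-Luc reporter cells, 2,000 per well, received compound after 4 h and were treated about 23 h at 37C. Viability measured in the same wells by CellTiter-Fluor fluorescence after 1 h.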

[15] = qHTS assay to identify small molecule antagonists of the sonic hedgehog signaling (Shh) pathway - cell viability counter screen (AID 1259367); also: nearly all actives have a fitted effect of over 55% in size
How it was run: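 Using CellTiter-Fluor, viability of Gli1-Luc reporter 3T3 cells is read by fluorescence in the wells used for the Shh luciferase assay. Treatment lasts 23 hr with conditioned medium, then reagent 1 hr at 37C.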

[16] = qHTS assay to identify small molecule agonists of the sonic hedgehog signaling (Shh) pathway (AID 1259368; calls by dose curve; also: series mostly up to about 92 µM; nearly all actives have a fitted effect of over 15% in size)
How it was run: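 NIH/3T3-derived 3T3Gli1-Luc cells carrying a stably integrated Gli1 response element–firefly luciferase reporter were plated, left 4 hr at 37 C, then given compounds in DMSO for 24 hr. Luminescence was read 30 min after adding luciferase reagent.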

[17] = qHTS assay to identify small molecule antagonists of the sonic hedgehog signaling (Shh) pathway (AID 1259369; calls by dose curve; also: nearly all actives have a fitted effect of over 45% in size)
How it was run: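 NIH/3T3-derived 3T3Gli1-Luc cells with stably integrated Gli1-Luc reporter were preincubated 4hr at 37 C, then given compounds in DMSO plus Shh conditioned medium and incubated 24hr. Firefly luciferase luminescence read after 30min reagent at room temperature.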

[18] = target: Androgen receptor (Homo sapiens) (UniProt P10275); test: qHTS assay to identify small molecule antagonists of the androgen receptor (AR) signaling pathway using the MDA cell line in the presence of 0.5 nM R1881 (AID 1259243); also: nearly all actives have a fitted effect of over 50% in size; also: potency is read from the fitted curve at half-maximal effect
How it was run: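 MDA-kb2 human breast carcinoma cells carrying an MMTV-luciferase reporter (AR- and GR-responsive) were plated, rested 5 hr at 37C, dosed with compounds, then stimulated with 0.5 nM R1881 (final) for 16 hr; luminescence was read after ONE-Glo.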

[19] = target: Estrogen receptor (Homo sapiens) (UniProt P03372); test: qHTS assay to identify small molecule antagonists of the estrogen receptor alpha (ER-alpha) signaling pathway using the BG1 cell line in the presence of 0.1 nM 17-beta-estradiol (AID 1259244); also: nearly all actives have a fitted effect of over 50% in size
How it was run: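 VM7Luc4E2 cells (endogenous full-length ER-alpha, stable 4xERE-luciferase) were grown 5 days in phenol red-free medium with charcoal-stripped FBS, then exposed 22 h at 37C to compounds plus 0.1 nM (final) 17beta-estradiol; ONE-Glo luminescence read-out.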

[20] = qHTS assay to identify small molecule phospholipidosis (PLD) inducers (AID 1259344; active = well fitted curve in the direction sought with a large enough effect; an effect the other way counts as inactive or inconclusive)
How it was run: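 Fluorescent phospholipid staining (LipidTOX Red) measured by automated microscopy in fixed HepG2 cells after 24 h treatment; nuclei counterstained with Hoechst 33342; amiodarone as reference inducer.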

Androgen receptor (Homo sapiens), sequence (P10275 whole entry, looked up): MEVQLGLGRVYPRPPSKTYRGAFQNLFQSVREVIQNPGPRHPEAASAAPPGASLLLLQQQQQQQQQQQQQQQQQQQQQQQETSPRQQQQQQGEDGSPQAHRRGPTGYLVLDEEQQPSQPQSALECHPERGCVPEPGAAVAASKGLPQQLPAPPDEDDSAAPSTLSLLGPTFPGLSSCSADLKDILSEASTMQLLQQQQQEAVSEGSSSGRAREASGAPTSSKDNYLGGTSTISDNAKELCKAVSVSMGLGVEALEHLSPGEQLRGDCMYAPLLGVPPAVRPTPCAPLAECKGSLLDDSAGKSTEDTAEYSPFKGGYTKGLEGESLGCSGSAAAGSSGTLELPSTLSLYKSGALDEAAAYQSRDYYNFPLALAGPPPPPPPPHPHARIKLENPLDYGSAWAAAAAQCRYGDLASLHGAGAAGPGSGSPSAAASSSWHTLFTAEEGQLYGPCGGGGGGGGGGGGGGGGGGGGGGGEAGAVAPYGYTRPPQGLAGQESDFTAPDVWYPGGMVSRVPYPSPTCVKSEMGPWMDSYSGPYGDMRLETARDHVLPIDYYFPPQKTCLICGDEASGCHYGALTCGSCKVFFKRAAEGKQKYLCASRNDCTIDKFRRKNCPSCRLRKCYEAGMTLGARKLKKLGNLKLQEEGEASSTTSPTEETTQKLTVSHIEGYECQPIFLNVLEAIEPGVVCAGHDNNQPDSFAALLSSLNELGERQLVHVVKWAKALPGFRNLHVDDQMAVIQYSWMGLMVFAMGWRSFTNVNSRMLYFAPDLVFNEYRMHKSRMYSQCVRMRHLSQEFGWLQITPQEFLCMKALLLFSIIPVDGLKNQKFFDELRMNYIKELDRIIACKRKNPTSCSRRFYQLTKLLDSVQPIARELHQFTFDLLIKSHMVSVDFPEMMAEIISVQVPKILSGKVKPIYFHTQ
Estrogen receptor (Homo sapiens), sequence (P03372 whole entry, looked up): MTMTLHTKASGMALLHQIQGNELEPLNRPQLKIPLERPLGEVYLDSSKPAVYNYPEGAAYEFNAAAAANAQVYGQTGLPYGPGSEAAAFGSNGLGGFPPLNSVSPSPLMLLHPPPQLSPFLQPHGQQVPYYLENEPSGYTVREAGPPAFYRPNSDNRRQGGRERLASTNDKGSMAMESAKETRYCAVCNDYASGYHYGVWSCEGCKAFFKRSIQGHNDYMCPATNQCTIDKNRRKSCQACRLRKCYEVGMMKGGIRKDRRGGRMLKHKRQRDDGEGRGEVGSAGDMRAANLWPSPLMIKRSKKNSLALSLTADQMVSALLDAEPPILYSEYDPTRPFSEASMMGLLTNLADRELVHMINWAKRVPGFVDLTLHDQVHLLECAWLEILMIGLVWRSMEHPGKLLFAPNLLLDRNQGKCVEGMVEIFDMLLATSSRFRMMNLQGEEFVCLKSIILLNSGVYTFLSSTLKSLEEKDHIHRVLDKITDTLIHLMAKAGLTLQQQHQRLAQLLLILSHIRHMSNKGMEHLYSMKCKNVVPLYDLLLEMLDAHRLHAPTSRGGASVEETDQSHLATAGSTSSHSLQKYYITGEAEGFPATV

Row | Compound | Potency [1] | Potency [2] | outcome [3] | outcome [4] | Potency [5] | Potency [6] | outcome [7] | Potency [8] | outcome [9] | outcome [10] | outcome [11] | Potency [12] | outcome [13] | Potency [14] | Potency [15] | outcome [16] | Potency [17] | Potency [18] | outcome [19] | outcome [20]
1 | NO | inactive | inactive | inactive | inactive | inactive | inactive | inactive | inactive | inactive | inactive | inactive | inactive | inactive | inactive | inactive | inactive | inactive |  |  | 
2 | Cc1ncc([C@@H](CCCCCCc2ccc3c(n2)NCCC3)CC(=O)O)cn1 | inactive | inactive | inactive | inactive | inactive | inactive | inactive | inactive | inactive | inactive | inactive | inactive | inactive |  |  | inactive | inactive |  |  | 
3 | C=C(C)C(=O)OCC1CCCO1 (centres undefined) | inactive | inactive | inactive | inactive | inactive | inactive | inactive | inactive | inactive | inactive | inactive |  | inactive | inactive | inactive | inactive | inactive |  |  | 
4 | CNC(=O)Nc1ccc(Cl)c(Cl)c1 | inactive | inactive | inactive | inactive | inactive | inactive | inactive | inactive |  | inactive | inactive |  | inactive |  | inactive | inactive | inactive | 30.6 µM (active) |  | 
5 | CCCn1cc[n+](C)c1C | inactive | inactive | inactive | inactive | inactive | inactive | inactive | inactive | inactive | inactive | inactive |  | inactive | inactive | inactive | inactive |  |  |  | 
6 | Nc1c2c(nc3c1CCC3)CCCC2 | inactive | inactive | inactive | inactive | inactive | inactive | inactive |  | inactive | inactive | inactive | inactive | inactive | inactive | inactive | inactive |  | inactive | inactive | inactive
7 | O=C1CCCCCCCCCCCCCCO1 | inactive | inactive | inactive | inactive | inactive | inactive | inactive | inactive | inactive | inactive | inactive |  | inactive |  | inactive | inactive | inactive |  |  | 
8 | CC(C)[C@H]1CC[C@@H](C)CC1=O | inactive | inactive | inactive | inactive | inactive | inactive | inactive | inactive | inactive | inactive | inactive | inactive | inactive | inactive | inactive | inactive | inactive |  |  | 
9 | CCCCCCCCN1CCCC1=O | inactive | inactive | inactive | inactive | inactive | inactive | inactive | inactive | inactive | inactive | inactive |  | inactive | inactive | inactive | inactive | inactive |  |  | 
